In PubChem BioAssay (NCATS):
Results filed as inconclusive are left out. Unmarked numbers belong to inactive results. Calls come from the whole dose curve; as a rule, active = well fitted curve in the direction sought with a large enough effect; inconclusive = small, poorly fitted or top-dose-only effect, or another doubt; inactive = no such curve, though single readings can be large; an effect the other way counts as inactive or inconclusive.

Test: qHTS of pediatric cancer cell lines to identify multiple opportunities for drug repurposing: Primary screen for Rh30 cells (AID 1347107); note: % is set by controls: 0 for no effect and ±100 for the full control effect; nearly all actives have a fitted effect of over 75% in size
Conditions: Rh30 rhabdomyosarcoma viability, CellTiter-Glo luminescence, 48 h; series mostly up to 46 µM; activity change, negative = cytotoxic: at the top concentration
Outline: (§1)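 Cells (500-1,000/well) rested 5 h, then received compounds for 48 h; metabolically active cells were measured by CellTiter-Glo luminescence. Final concentrations spanned up to 46 µM (MIPE, 11-point) or 0.59 nM-46 µM (NPC, 8-point) in primary screens, 11-point in follow-ups.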

SMILES | activity change, negative = cytotoxic
CCCCOC(=O)CC(CC(=O)OCCCC)(OC(C)=O)C(=O)OCCCC | 19.2%
CCOC(=O)C(C#N)=C(c1ccccc1)c1ccccc1 | 7.16%
COc1cc(C)nc(-n2nc(C)cc2OC)n1 | 22.5%
C/C=C/C=N/NC(=O)c1ccncc1 | 7.44%
COc1ccc(C(=O)c2ccccc2)c(O)c1 | 20.6%
CC(=O)OCC(=O)[C@H]1CC[C@H]2[C@@H]3CCC4=CC(=O)CC[C@]4(C)[C@H]3CC[C@]12C | 12.3%
CCCCCCCCCCCCSCCOCCO | 16.1%
Cl/C(=C\n1cncn1)c1ccc(Cl)cc1Cl | 17.9%
CCCCN=C(N)N=C(N)N | 8.06%
CCOC(=O)c1c(N)sc2c1CCN(Cc1ccccc1)C2 | 4.73%
CCOC(=O)Nc1ccc2c(c1)N(C(=O)CCN1CCOCC1)c1ccccc1S2 | 7.04%
O=C1OC(CN2CCOCC2)CN1/N=C/c1ccc([N+](=O)[O-])o1 (configuration not stated) | 12.9%
CC(C)[C@@H]1CC[C@@H](C)CC1=O | -3.39%
FC(F)(F)C(F)(F)C(F)(F)C(F)(F)C(F)(F)C(F)(F)C(F)(F)C(F)(F)Br | 17.4%
CC(O)Cn1cnc2c1c(=O)n(C)c(=O)n2C (configuration not stated) | 7.79%
O=C1c2cccc3c2[C@H](CCC3)CN1[C@@H]1CN2CCC1CC2 | 7.79%

Test: qHTS of pediatric cancer cell lines to identify multiple opportunities for drug repurposing: Primary screen for Rh41 cells (AID 1347108);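 note: luminescence drop marks cytotoxic hits; nearly all actives have a fitted effect of over 70% in size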
Conditions: Rh41 rhabdomyosarcoma viability, CellTiter-Glo luminescence, 48 h; series mostly up to 46 µM; activity change, negative = cytotoxic: at the top concentration
Outline: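 Luminescence from CellTiter-Glo served as readout of metabolically active cells after 48 h compound exposure. Titrations: MIPE 11-point, from 0.78 nM; NPC 8-point, from 0.59 nM (final). Concentration-response curves came straight from the primary screen.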

SMILES | activity change, negative = cytotoxic
CC1(COc2ccc(CC3SC(=O)NC3=O)cc2)CCCCC1 (configuration not stated) | 16.3%
CN1CCN(c2cc3c(cc2F)c(=O)c(C(=O)O)cn3-c2ccc(F)cc2)CC1 | 24.1%
CCCCN1C[C@H](O)[C@@H](O)[C@H](O)[C@H]1CO | 2.57%
O=C(O)CCNC(=O)c1ccccc1 | 14.8%
CC(C)Cn1cnc2c1c(=O)n(C)c(=O)n2C | 11.3%
CCN1CCCC(OC(=O)C(c2ccccc2)c2ccccc2)C1 (configuration not stated) | 2.76%
COc1cc(O)c(C(=O)c2ccccc2)cc1S(=O)(=O)O | 14.2%
Cc1nc(-c2ccc(Cl)cc2)oc1COC(C)(C)C(=O)O | 22.2%
Cc1cccc(C)c1NC(=O)CN1CCCCCC1 | 32.3%
CN(C)C(=O)Nc1ccc(Cl)c(Cl)c1 | 16.2%
CCOc1ccccc1C(N)=O | 3.53%
CC1=C(C(=O)O)N2C(=O)[C@@H](NC(=O)[C@H](N)c3ccccc3)[C@H]2SC1 | 25%
CCCCCCCCCCCCCCCCO | 11.8%
C#C[C@]1(O)CC[C@H]2[C@@H]3CCC4=CC(=O)CC[C@@H]4[C@H]3CC[C@@]21CC | 16.5%
CCC(C(=O)OCCOCCN(CC)CC)c1ccccc1 (configuration not stated) | -3.61%
CCN[C@@H]1C[C@H](N)[C@@H](OC2OC(CN)=CCC2N)[C@H](O)[C@H]1O[C@H]1OC[C@](C)(O)[C@H](NC)[C@H]1O (some centres not stated) | 8.19% [at 0.597 µM]
COc1cc(C)nc(-n2nc(C)cc2OC)n1 | 23%
C/C=C/C=N/NC(=O)c1ccncc1 | 14.7%
COc1ccc(C(=O)c2ccccc2)c(O)c1 | 17.7%
Cl/C(=C\n1cncn1)c1ccc(Cl)cc1Cl | 16.7%
CCCCN=C(N)N=C(N)N | 17.1%
CCOC(=O)c1c(N)sc2c1CCN(Cc1ccccc1)C2 | -0.87%
CCOC(=O)Nc1ccc2c(c1)N(C(=O)CCN1CCOCC1)c1ccccc1S2 | 0.0644%
O=C1OC(CN2CCOCC2)CN1/N=C/c1ccc([N+](=O)[O-])o1 (configuration not stated) | 18.8%
CC(C)[C@@H]1CC[C@@H](C)CC1=O | 6%
FC(F)(F)C(F)(F)C(F)(F)C(F)(F)C(F)(F)C(F)(F)C(F)(F)C(F)(F)Br | 25%
CC(O)Cn1cnc2c1c(=O)n(C)c(=O)n2C (configuration not stated) | 2.46%
O=C1c2cccc3c2[C@H](CCC3)CN1[C@@H]1CN2CCC1CC2 | 3.55%

Test: qHTS of pediatric cancer cell lines to identify multiple opportunities for drug repurposing: Confirmatory screen for NB1643 cells (AID 1347109);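 note: plate controls were DMSO for no effect and bortezomib for full effect; nearly all actives have a fitted effect of over 45% in size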
Conditions: NB1643 neuroblastoma cell viability; series mostly up to 45.9 µM; activity change, negative = cytotoxic: at the top concentration
Outline: as §1

SMILES | activity change, negative = cytotoxic
CCCCCCCCCCCCOCCOCCOCCOCCOCCOCCOCCOCCOCCO | -9.59%
CCN[C@@H]1C[C@H](N)[C@@H](OC2OC(CN)=CCC2N)[C@H](O)[C@H]1O[C@H]1OC[C@](C)(O)[C@H](NC)[C@H]1O (some centres not stated) | 11.9% [at 0.556 µM]
COc1ccc(C(=O)c2ccccc2)c(O)c1 | -1.11%
